Most compounds without a hit are left out; they make up all but 5.5% or so of the library.
a7 integrin act = activators of alpha7 integrin expression for muscular dystrophy; AID 624291; alpha7betagal myoblasts, beta-gal FDG fluorescence, 48 h; hit rate 0.064% among 350,000; Potency, µM (highest dose often 38.3 µM), most hits filed as activators; further: nearly all actives have a fitted effect of over 60% in size
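Alpha7betagal+/- myoblasts (passage 13) were plated 16-24 hr, then exposed to compounds (1:260 dilution of DMSO stock) for 48 hours at 37C. After MPER lysis, β-galactosidase reporter activity was read as FDG fluorescence (ex 480/em 540) after 30 minutes.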
BCR signal inh = chronic active BCR signaling inhibition | ABC-DLBCL IkBa-CBG/CBR reporter, luminescence ratio, 4 h | AID 493014 | hit rate 0.05% among 340,000 | Potency, µM (series often up to 46.1 µM), actives largely listed as inhibitors; active means well fitted inhibition curve with a large enough effect in the signal ratio, with a control signal flat, not every such curve was filed as active; inconclusive means small, poorly fitted or top-dose-only effect, or effect the other way, or a change in a side signal; the % refers to the signal ratio
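TMD8 ABC-DLBCL cells carrying doxycycline-inducible green luciferase fused to IkappaBalpha plus unfused red luciferase were exposed to compounds (up to 46 uM) for 4 hrs at 37C. Activity came from the overlap-corrected green/red luminescence ratio.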
uPA generation = cell surface uPA generation inhibition | cell surface uPA generation assay, qHTS | Potency, µM (highest dose often 38.3 µM), usual class: inhibitors | hit rate 0.31% among 330,000; active means well fitted inhibition curve with a large enough effect; inconclusive means small, poorly fitted or top-dose-only effect; inactive means no such curve, though single readings can be large or run the other way; tested in mouse RAW 264.7 cells; further: nearly all actives have a fitted effect of over 55% in size
Mito fusion yeast = inhibitors of mitochondrial division or activators of mitochondrial fusion. S. cerevisiae fusion-defective mutant growth rescue, CellTiterGlo 48 h. Potency, µM (titrated, usually from 46.1 µM), most hits filed as activators. hit rate 0.23% among 320,000; further: nearly all actives have a fitted effect of over 45% in size
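Temperature-sensitive fusion-defective S. cerevisiae (e.g. fzo1-1, mgm1-5) were grown with compound in YPEG medium (3% ethanol, 3% glycerol) for 48 hours at 37C. Growth rescue was measured as viability by CellTiterGlo luminescence after 10 minutes at ambient.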
Gal4-VP16 FLuc = Gal4-VP16 reporter inhibition counter-screen; Drosophila S2 Gal4-VP16 UAS-luciferase, luminescence, 20 h; hit rate 3.5% among 310,000; Potency, µM (titrated, usually from 53.6 µM), actives largely listed as inhibitors; AID 2546;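 further: Gal4-VP16 expression switched on by copper sulfate through the metallothionein promoter; nearly all actives have a fitted effect of over 50% in size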
RORgamma inh = inhibitors of mouse ROR gamma transcriptional activity; Drosophila S2 Gal4-RORgamma UAS-luciferase reporter, 20 h; Potency, µM (titrated, usually from 53.6 µM), hits mostly inhibitors; hit rate 5.4% among 310,000; further: nearly all actives have a fitted effect of over 60% in size
Target sequence (P51450 whole entry, looked up, the tested form may be a part): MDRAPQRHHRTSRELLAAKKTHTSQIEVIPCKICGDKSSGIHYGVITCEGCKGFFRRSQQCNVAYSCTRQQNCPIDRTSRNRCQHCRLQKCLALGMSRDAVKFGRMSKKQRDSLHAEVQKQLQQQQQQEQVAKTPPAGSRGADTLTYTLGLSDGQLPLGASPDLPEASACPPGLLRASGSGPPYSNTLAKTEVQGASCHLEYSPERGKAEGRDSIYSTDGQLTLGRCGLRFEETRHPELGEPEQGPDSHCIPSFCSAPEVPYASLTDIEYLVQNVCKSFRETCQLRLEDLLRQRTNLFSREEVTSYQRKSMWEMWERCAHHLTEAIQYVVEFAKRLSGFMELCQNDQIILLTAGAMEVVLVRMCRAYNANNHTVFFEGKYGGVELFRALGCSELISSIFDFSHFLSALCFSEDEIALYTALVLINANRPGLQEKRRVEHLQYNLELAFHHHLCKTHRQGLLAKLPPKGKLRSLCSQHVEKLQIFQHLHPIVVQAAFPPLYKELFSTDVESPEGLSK
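ROR gamma transcriptional activity was tracked as Gal4-UAS luciferase output in stably transfected Drosophila Schneider cells, with compound added 1 hr before 700 uM copper sulfate induction and a 20 hr ambient-temperature incubation.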
Of the large screens only hits and unclear results are named; the others gave an inactive call. Unless noted, the call rests on the fitted dose curve; in most records, active means well fitted curve in the direction sought with a large enough effect; inconclusive means small, poorly fitted or top-dose-only effect, or another doubt; inactive means no such curve, though single readings can be large; an effect the other way counts as inactive or inconclusive.

COc1cc(/C=N/NC(=O)c2cncc(Br)c2)cc([N+](=O)[O-])c1O	BCR signal inh inconclusive, Gal4-VP16 FLuc inconclusive, RORgamma inh 0.32µM
Cc1ccc(NC(=O)c2nc[nH]c2C(=O)N2CCc3ccccc3C2)cc1	none (no result: Gal4-VP16 FLuc, RORgamma inh)
OCCN1CCN(C(c2cccs2)c2ccc3cccnc3c2O)CC1 (stereo unspecified)	Gal4-VP16 FLuc 11µM, RORgamma inh 11µM (no result: a7 integrin act, uPA generation)
CC(=O)N1CCN(CC(O)COc2ccc(S(=O)(=O)N3CCOCC3)cc2)CC1 (stereo unspecified)	BCR signal inh inconclusive (no result: Gal4-VP16 FLuc, RORgamma inh)
O=C(Nc1ccc(Cl)c(Cl)c1)Nc1ccccc1C(=O)O	BCR signal inh inconclusive, Gal4-VP16 FLuc inconclusive, RORgamma inh inconclusive
CNC(=S)NNC(=O)c1sccc1C	BCR signal inh inconclusive
Cc1cccc(NC(=S)N2CCN(c3ccccc3)CC2)c1	Gal4-VP16 FLuc inconclusive, RORgamma inh 10µM
CCN(CC)c1ccc(C(=C2C=CC(=[N+](CC)CC)C=C2)c2ccccc2)cc1	a7 integrin act inconclusive, Gal4-VP16 FLuc 35µM, RORgamma inh 2.5µM (no result: BCR signal inh, Mito fusion yeast)
CCC(=O)NC(=S)Nc1cccc(C(C)=O)c1	RORgamma inh 11.2µM
Cc1ccc(S(=O)(=O)N(C(=O)c2ccncc2)c2ccc(OC(=O)c3ccncc3)c3ccccc23)c(C)c1	BCR signal inh inconclusive, Gal4-VP16 FLuc inconclusive, RORgamma inh inconclusive
Cc1nc(C)c(C(=O)N/N=C/c2cn(C)c3ccccc23)s1	BCR signal inh inconclusive, Gal4-VP16 FLuc inconclusive, RORgamma inh 11.2µM
c1ccc(-c2cccc(N3CCC4(CCNCC4)CC3)c2)cc1	RORgamma inh inconclusive (no result: a7 integrin act, BCR signal inh, uPA generation, Mito fusion yeast)
COc1ccc(Cl)cc1NC(=O)c1c(NCc2sccc2C)sc2c1CCCC2	none (no result: a7 integrin act, uPA generation, Mito fusion yeast, Gal4-VP16 FLuc, RORgamma inh)
CC1=CC(C)(C)n2c(O)c(N=N)c3cc(C)cc1c32	BCR signal inh inconclusive
CCC(=O)NC(=S)Nc1cccc(-c2nc3ncccc3o2)c1	RORgamma inh 12.6µM
O=C1CCCCC1Sc1nnc(-c2ccc3c(c2)OCO3)o1 (stereo unspecified)	BCR signal inh inconclusive, Gal4-VP16 FLuc 0.891µM, RORgamma inh 0.562µM
O=C(O)c1ccc(NC(=S)NC2CCCCC2)cc1	BCR signal inh inconclusive
CC(C)(C)c1ccc(C(=O)Nc2nnc(SCC(=O)NCC3CCCO3)s2)cc1 (stereo unspecified)	uPA generation 0.89µM, Gal4-VP16 FLuc 7.1µM, RORgamma inh inconclusive
Cc1ccc2nc(SCC(=O)c3ccc(O)cc3O)[nH]c2c1	BCR signal inh inconclusive, Gal4-VP16 FLuc 3.16µM
COCCn1c(C)cc(C(=O)COC(=O)c2ccc([N+](=O)[O-])o2)c1C	RORgamma inh 13µM
CCN(CC)C(=O)c1[nH]cnc1C(=O)N[C@@H](Cc1ccccc1)C(=O)OC(C)(C)C	uPA generation inconclusive, Gal4-VP16 FLuc inconclusive, RORgamma inh 10µM
Cc1ccc(NC(=O)C2CCCN(S(=O)(=O)c3cccc4cccnc34)C2)cc1 (stereo unspecified)	none
C=CCN(CC=C)S(=O)(=O)c1ccc(NC(=S)NC(=O)Cc2ccc(OC)cc2)cc1	Gal4-VP16 FLuc inconclusive, RORgamma inh 7.1µM (no result: uPA generation)
CNC(=S)NCCCc1ccccc1	a7 integrin act inconclusive, Gal4-VP16 FLuc inconclusive, RORgamma inh 16µM
C[C@H](NC(=O)c1nc[nH]c1C(=O)N[C@@H](C)C(=O)OC(C)(C)C)C(=O)OCc1ccccc1	Gal4-VP16 FLuc inconclusive, RORgamma inh inconclusive
Cc1ccc(NC(=O)c2nc[nH]c2C(=O)NCc2ccccc2)cc1	none (no result: Gal4-VP16 FLuc, RORgamma inh)
Cc1ccc2nc(CCl)[n+]([O-])c(-c3ccccc3)c2c1	a7 integrin act inconclusive, RORgamma inh inconclusive
Cc1cccc(CCN2C(N(C)C)=NC[C@@H]2Cc2ccccc2)c1	uPA generation 10µM (no result: Mito fusion yeast, Gal4-VP16 FLuc, RORgamma inh)
COC(=O)N/N=C(\C)c1ccco1	none
CN1CCN(C(c2ccccc2)c2ccc(Cl)cc2)CC1 (stereo unspecified)	none (no result: a7 integrin act, Gal4-VP16 FLuc, RORgamma inh)
CCOC(=O)[C@@H]1[C@H]2COc3ccccc3[C@H]2N2C(=O)N(c3cccc(Cl)c3)C(=O)[C@]12C	none (no result: Mito fusion yeast, Gal4-VP16 FLuc, RORgamma inh)
CN1CCN(c2ncc3nc(CCc4ccccc4)c(=O)n(C4CC4)c3n2)CC1	RORgamma inh inconclusive (no result: a7 integrin act, BCR signal inh, uPA generation, Mito fusion yeast)
CN[C@H]1CCc2cc(OC)c(OC)c(OC)c2-c2ccc(N(C)CC(OC)OC)c(=O)cc21	BCR signal inh inconclusive, uPA generation 3.5µM
